Compounds without any hit were thinned out: in the full panel of roughly 83,000, 20% have a hit.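 Compound tested at a single concentration for 48 hours in 96-well plates; a percent growth value below 10 was scored as active.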 Values without a mark were called inactive. Active and inactive are the calls of the source.
Assays:
Test in all cases: NCI-60 one-dose screen, 48 h (100 = growth as untreated, 0 = no growth, -100 = all killed)
Conditions in all cases: 10 µM unless noted
[1] = test system: K-562 leukemia
[2] = test system: MALME-3M melanoma
[3] = test system: MDA-MB-231 breast
[4] = test system: RXF 393 renal
[5] = test system: SF-268 CNS
[6] = test system: SF-295 CNS
[7] = test system: SF-539 CNS
[8] = test system: UACC-257 melanoma
[9] = test system: M14 melanoma
[10] = test system: HCT-15 colon

| SMILES | growth [1] | growth [2] | growth [3] | growth [4] | growth [5] | growth [6] | growth [7] | growth [8] | growth [9] | growth [10] |
| --- | --- | --- | --- | --- | --- | --- | --- | --- | --- | --- |
| CCOC(=O)c1sc(N)c(C(=O)OCC)c1C | 53.2% | 74% | 37.4% | 29.9% | 42.7% | 81.5% | 38.1% | 78.3% | 78% | 45.4% |
| Cc1cccc(/C=C/c2nn3c(-c4ccco4)nnc3s2)c1 | 93% | 96.9% | 98.2% | 111% | 105% | 94.5% | 94.9% | 98.3% | 101% | 88.1% |
| O=c1[nH]c2ccccc2cc1CSc1ccccc1Nc1nccc(-c2ccc(C(F)(F)F)cc2)n1 | 58.6% | 63.6% | 69% | 2.21% (active) | 70.4% | 72.7% | 45.5% | 104% | 92.1% | 69.1% |
| O=C(CSc1nc2sc3c(c2c(=O)n1-c1ccc(Cl)cc1)CCCC3)NNC(=O)Nc1cccc(C(F)(F)F)c1 | 13.1% | 29.8% | 59% | 81.7% | 40.8% | 6.43% (active) | 51.1% | 35.3% | 32.1% | 12.9% |
| Cc1ccccc1NC(=O)/C=C/c1ccc(OCCOc2ccc3c(C)cc(=O)oc3c2)cc1 | 88.8% | 89.7% | 91.8% | 95.3% | 89.2% | 104% | 50.8% | 101% | 98.2% | 74.7% |
| N#Cc1c(-c2ccc(Cl)cc2)nc(SCc2ccc(F)cc2)nc1N1CCNCC1 | -34.5% (active) | 88.3% | 16.2% | 58.5% | 73.3% | 96.8% | 75.9% | 86.4% | 72.8% | 1.29% (active) |
| CS(=O)(=O)c1ccc(-c2nc3ccccn3c2C=Nc2ccc(Cl)cc2)cc1 | 23.6% | 93.6% | 85.5% | 105% | 75.4% | 87.9% | 84.1% | 88.4% | 43.8% | 34.3% |
| COc1cc2cc(Oc3ccc(NC(=O)c4cccc(C(F)(F)F)c4)cc3)c(C)nc2cc1OCCN1CCCCC1 | -48.2% (active) | -86.1% (active) | -100% (active) | -16% (active) | 81.5% | 7.09% (active) | -68.8% (active) | -87.3% (active) | -86.7% (active) | -88.8% (active) |
| NC(=O)c1cc(-c2ccc3ncnc(N4CCc5cc(F)c(Cl)cc54)c3c2)cnc1N | 35.2% | 25.1% | 34.5% | -17.5% (active) | 27.6% | 25.3% | -23.4% (active) | 54.8% | 38.3% | 25.8% |
| CCN1C(=S)N(CC)C2C1N=C(SC)N2/N=C/C=C/c1ccccc1[N+](=O)[O-] (stereo not given) | 68.1% | 93.8% | 89.7% | 115% | 88.5% | 90.4% | 81.1% | 109% | 108% | 79.2% |
| C#C[C@]1(O)CC[C@H]2[C@@H]3CC=C4c5sc(-c6ccc(F)cn6)nc5CC[C@]4(C)[C@H]3CC[C@@]21C | 6.31% (active) | 67.6% | 17.1% | -50.7% (active) | 23% | -70.6% (active) | -45.8% (active) | -31.8% (active) | 36.7% | 30.5% |
| Cn1ccnc1C(=O)/C=C/c1ccc(NC(=O)Nc2ccc(Cl)cc2)cc1 | 47.6% | 84.2% | 73.4% | 70.1% | 81.8% | 85.9% | 83.1% | 100% | 84.4% | 47.1% |
| [Cl][Ru].c1ccc(-c2cccc(-c3ccccn3)n2)nc1.c1ccc(-c2ccnc3c2ccc2c(-c4ccccc4)ccnc23)cc1 | 32.4% | 2.72% (active) | 32.3% | 48.4% | 28.5% | 95.7% | 15.3% | 26.9% | 71.1% | 90.4% |
| NS(=O)(=O)c1cccc(Nc2nc(SCC(=O)c3ccc(Br)cc3)nc3ccccc23)c1 | 44.7% | 54.7% | 64.5% | 24.5% | 32.8% | 17.4% | 72% | 96.1% | 80.2% | 67.4% |
| CC(=O)Oc1ccccc1C(=O)Nc1ccc(C(=O)/C=C/c2cccs2)cc1 | 101% | 104% | 113% | 126% | 107% | 99.1% | 107% | 113% | 107% | 96.7% |
| [Cl][Ru].c1ccc(-c2cc(-c3ccccn3)nc(-c3ccccn3)c2)cc1.c1ccc(-c2ccnc3c2ccc2c(-c4ccccc4)ccnc23)cc1 | 1.44% (active) | -34.3% (active) | -48.4% (active) | -39% (active) | 13.8% | -23.1% (active) | -20.5% (active) | -28.7% (active) | -57.1% (active) | 45.8% |
| CC(=NNc1ncnc2ccccc12)c1ccc(S(C)(=O)=O)cc1 | 96.9% | 98.3% | 93% | 114% | 108% | 97.1% | 97.6% | 108% | 92.5% | 96.5% |
| COc1cc(/C=C/C(=O)c2cc(OC)c(OC)c(OC)c2)ccc1OCc1ccccc1 | 10.2% | 63.1% | 47.7% | 75% | 43.3% | 50.8% | 8.77% (active) | 68.9% | 65.7% | 13.3% |
| CC(C)(C)Nc1nc2c(OCCc3ccccc3)cccn2c1-c1ccc(Cl)cc1 | 5.28% (active) | 1.51% (active) | 17.4% | -15.3% (active) | 45.5% | 3.7% (active) | 21.7% | 16.7% | 26.8% | 3.86% (active) |
| COc1ccc(-c2nn3c(-c4ccccc4F)nnc3s2)cc1 | 18.7% | 66.1% | 41.1% | 68.4% | 74.2% | 58.5% | 59.3% | 86.4% | 34.8% | 31.5% |
| Cc1cc2nc3c4cc(Cl)ccc4n(CC(=S)NCCN(C)C)c3nc2cc1C | -43.6% (active) | -49.2% (active) | -71.8% (active) | -67.8% (active) | 26.8% | -50.4% (active) | -94.3% (active) | -17.2% (active) | -90.1% (active) | -76.3% (active) |
| CC1=C(C)C(=O)C(Nc2ccccc2)=C(Cl)C1=O | 15.9% | 108% | 15.4% | 96.8% | 95.4% | 102% | 95.4% | 90.3% | 95.9% | 94.2% |
| OC1CCN(CCCOc2c3ccccc3nc3c2oc2ccccc23)CC1 | 6.75% (active) | -32.6% (active) | -31.5% (active) | -43.1% (active) | 2.44% (active) | -14.7% (active) | -12.5% (active) | -17.7% (active) | -71.8% (active) | -8.3% (active) |
| OC1CCN(CCCOc2c3ccccc3nc3c2oc2ccc(Cl)cc23)CC1 | 3.22% (active) | 1.25% (active) | 17% | -10.8% (active) | 22.8% | 8.74% (active) | 14.6% | 23.6% | -4.12% (active) | 10.1% |
| O=C(c1ccc(O)cc1)C1[C@H](c2ccc(Cl)cc2)[C@@H](c2ccccc2)NC12C(=O)Nc1ccc(Cl)cc12 (stereo not given in full) | 28.1% | 74.5% | 48.6% | 27.7% | 37.7% | 41.1% | 66.4% | 62.9% | 47.7% | 28.9% |
| Cc1nc2cnc(N)c(C#Cc3cncc(C(=O)Nc4ccc(Cl)c(C(F)(F)F)c4)c3)c2nc1C | -15% (active) | 39.9% | 7.63% (active) | -18% (active) | 52.6% | 88.5% | -12.9% (active) | 77.7% | 29.9% | 52.6% |
| COc1ccc(C(=O)c2cc(C(=O)/C=C/c3c(Cl)cccc3Cl)c3cc(C)ccn23)cc1 | 94.2% | 97.1% | 96.9% | 108% | 98% | 101% | 94.6% | 102% | 99.5% | 99.9% |
